The whole screen tested about 16,000 compounds, of which about 5,100 (32%) were called active. Not shown: some 25% with an inconclusive outcome. The list shows a part of the results. A number with no mark means an inactive call. The call rests on the fitted dose curve; in most records, active means well fitted curve in the direction sought with a large enough effect; inconclusive means small, poorly fitted or top-dose-only effect, or effect the other way; inactive means no such curve, though single readings can be large or run the other way.
target: Cytochrome P450 3A4 (Homo sapiens) (UniProt P08684); assay: Cytochrome panel assay with activity outcomes; settings: recombinant CYP, pro-luciferin dealkylation, luminescence, p450-cyp3a4; series mostly up to 57.1 µM
On the % scale 0 is the no-effect control and ±100 the full control effect.

Sequence of Cytochrome P450 3A4 (Homo sapiens) (P08684 whole entry, looked up): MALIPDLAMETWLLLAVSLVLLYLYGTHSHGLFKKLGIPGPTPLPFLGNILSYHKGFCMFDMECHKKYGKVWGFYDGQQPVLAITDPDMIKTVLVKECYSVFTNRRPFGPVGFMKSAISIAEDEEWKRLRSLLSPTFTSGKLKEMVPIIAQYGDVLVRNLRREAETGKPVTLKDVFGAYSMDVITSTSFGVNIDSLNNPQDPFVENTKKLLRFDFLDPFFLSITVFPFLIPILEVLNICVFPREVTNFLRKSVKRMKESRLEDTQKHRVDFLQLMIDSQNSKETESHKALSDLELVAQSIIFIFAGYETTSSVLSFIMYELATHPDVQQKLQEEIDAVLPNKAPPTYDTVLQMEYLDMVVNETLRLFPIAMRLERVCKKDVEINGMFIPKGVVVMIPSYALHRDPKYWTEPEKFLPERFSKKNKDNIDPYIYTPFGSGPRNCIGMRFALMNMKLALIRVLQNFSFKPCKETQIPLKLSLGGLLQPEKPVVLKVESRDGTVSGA

Row | SMILES | AC50 | activity, negative = inhibition
1 | CC(=O)SCC[N+](C)(C)C | inactive | –
2 | CC(=O)N1CCC2(CCCN(Cc3ccccc3)C2)CC1 | inactive | –
3 | N[C@H](Cn1ccc(=O)n(Cc2ccccc2C(=O)O)c1=O)C(=O)O | inactive | –
4 | Cc1ccccc1-c1nc(-n2ccnc2)c2ccccc2n1 | 0.398 µM (active) | –
5 | CC(C)CN1CCCC2(CCN(C(=O)c3cnccn3)CC2)C1 | 25.1 µM (active) | –
6 | COc1cccc(NC(=O)c2cc(-c3cccnc3)nc3c(Cl)cccc23)c1 | 2.24 µM (active) | –
7 | Cc1ccccc1-c1cc(NCc2ccccc2)ncn1 | inactive | –
8 | CCOC(=O)c1sc2c(c1C)c(=O)c(C(=O)OCC)cn2CC | inactive | –
9 | COCCNC(=O)CCCCCn1c(=S)[nH]c2ccccc2c1=O | 8.91 µM (active) | –
10 | Cc1cc2nc3[nH]c4c(Cl)cc(Cl)cc4c3nc2cc1C | – | -18.7% [at 11.4 µM]
11 | CN1CCc2ccccc2[C@@H]1Cc1ccccc1NC(=O)c1sc2ccccc2c1Cl | 1.58 µM (active) | –
12 | Cc1sc(=NC(=O)c2ccco2)n(C)c1-c1ccc(F)cc1 | inactive | –
13 | CCN(CC)C(=O)C1CC(=O)N(c2ccc(OC)cc2)C1c1ccc(OC)cc1 (stereo not given) | – | -28.4% [at 2.29 µM]
14 | Nc1ccn([C@@H]2CC[C@H](CO)O2)c(=O)n1 | inactive | –
15 | CCN1CCCC1CNC(=O)CCNC(=O)c1cc(OC)c(OC)c(OC)c1 (stereo not given) | inactive | –
16 | Cc1cc(NC(=O)CSc2nc3ccccc3c(=O)n2CCCC(=O)NCc2ccco2)n[nH]1 | 3.55 µM (active) | –
17 | [O-][N+]1(CC[N+]2([O-])CCCCC2)CCCCC1 | – | -11.4% [at 11.4 µM]
18 | COCc1c(C(N)=O)nnn1-c1nonc1N | inactive | –
19 | COc1cc(/C=C(\C#N)C(N)=O)cc(CSc2nc3ccccc3s2)c1O | 3.98 µM (active) | –
20 | c1ccc2c(-n3ccnc3)nc(-c3ccoc3)nc2c1 | 0.2 µM (active) | –
21 | COc1ccc(Br)c2c1C[C@H](C(=O)O)CC2 | – | -12.7% [at 11.4 µM]
22 | COc1ccc(C(=O)N2CCC3(CCN(Cc4ccc(C#N)cc4)CC3)CC2)cc1 | inactive | –
23 | CO/N=C(/CNC(=O)c1cccc(Cl)c1)c1ccc(Cl)cc1 | – | -6.99% [at 2.29 µM]
24 | COC(=O)c1ccc(NC(=O)C2CCCCC2C(=O)O)cc1 (stereo not given) | inactive | –

Row | SMILES | AC50 | activity, negative = inhibition
25 | CCC(=O)Nc1ccc(NC(=O)CSc2nnnn2-c2cccnc2)cc1C | 3.55 µM (active) | –
26 | C[C@@H](C[N+](C)(C)C)OC(N)=O | inactive | –
27 | CCn1c(SCC(=O)Nc2sc3c(c2C#N)CCC(C(C)(C)C)C3)nnc1-c1ccco1 (stereo not given) | inactive | –
28 | Cc1cccc(-c2nsc(SCC(=O)Nc3nccs3)n2)c1 | 3.55 µM (active) | –
29 | Cc1nc(SCC(=O)Nc2c(C)nn(C)c2C)c2cnn(-c3ccccc3)c2n1 | – | -11.2% [at 2.29 µM]
30 | CC(OC(=O)Cn1c(C(F)(F)F)nc2ccccc21)C(N)=O (stereo not given) | inactive | –
31 | Cc1cnc(CNc2ncnc3ccc(-c4ccccc4CN(C)C)cc23)cn1 | inactive | –
32 | Cn1c(=O)cc(SCC(=O)NCCN2CCN(c3ccccc3F)CC2)c2cc(Cl)ccc21 | 14.1 µM (active) | –
33 | CC(=O)NCCNc1nc(-c2cccc(NS(C)(=O)=O)c2)nc2ccccc12 | 15.8 µM (active) | –
34 | Oc1ccccc1C1Nc2cccc3cccc(c23)N1 | inactive | –
35 | Cc1ccc(N2C(=O)C(Cl)=C(NCc3ccccc3)C2=O)c(C)c1 | inactive | –
36 | COc1cccc(Nc2ncc3nc(-c4ccccc4)c(=O)n(C)c3n2)c1 | inactive | –
37 | Cc1ccc(C(C(=O)NCc2ccco2)N(C(=O)CNC(=O)c2cccs2)c2ccc(C)cc2)cc1 (stereo not given) | 1.12 µM (active) | –
38 | O=C(CSc1nnc(COc2ccccc2)n1-c1ccccc1)c1ccccc1 | 14.1 µM (active) | –
39 | COc1ccc(Oc2ncc3nc(-c4cccc(C#N)c4)c(=O)n(Cc4cccc(OC)c4)c3n2)cc1 | 2 µM (active) | –
40 | Nc1nc2c(nc(Br)n2[C@@H]2O[C@H]3COP(=O)(O)O[C@H]3[C@@H]2O)c(=O)[nH]1 | inactive | –
41 | CO[C@@H]1COC(=O)C/C=C\[C@@H](C)[C@H](OC)COC(=O)[C@@H](C)COC(=O)C/C=C\[C@H]1C | – | -12.1% [at 11.4 µM]
42 | N[C@@H](Cc1c[nH]c2ccc([N+](=O)[O-])cc12)C(=O)O | – | -8.71% [at 11.4 µM]
43 | CCN1CCN(CCCNC(=O)C(NC(=O)C2CCC(C)CC2)C(C)C)CC1 (stereo not given) | inactive | –
44 | Cc1noc(C)c1-c1nc(Nc2ccccc2)c2ccccc2n1 | 6.31 µM (active) | –
45 | COc1ccc(S(=O)(=O)N2CCCCCC2)cc1N(C)S(=O)(=O)c1ccc(Cl)cc1 | – | -26.2% [at 2.29 µM]
46 | CCOC(=O)c1ccc(OC(=O)CCCCCN=C(N)N)cc1 | inactive | –
47 | COc1ccc2[nH]c(=O)c(NC(N)=S)nc2c1 | inactive | –
48 | COc1ccc(Cc2c(N)nc(N)nc2N)cc1 | inactive | –

Row | SMILES | AC50 | activity, negative = inhibition
49 | COc1cnc(-c2ccccn2)nc1Sc1c(Cl)cccc1Cl | inactive | –
50 | CCON=C1C(C)(C)C(C)(C)C(C)(C)C1(C)C | – | -9.31% [at 11.4 µM]
51 | Cc1noc(C)c1C(=O)N1CCC2(CC1)CN(c1ccccc1)C2 | inactive | –
52 | COC(=O)[C@@]1(Cc2ccc(OC)cc2)[C@H]2c3cc(C(=O)N4CCCC4)n(Cc4nc5ccccc5[nH]4)c3C[C@H]2CN1C(=O)c1ccccc1 | 2 µM (active) | –
53 | CC1CCN(CCOc2cc(Cl)ccc2Cl)CC1 | inactive | –
54 | C[C@@H](c1ccccc1)N1C(=O)[C@H]2[C@@H]3[C@H](O)C=CC(=O)[C@H]3CC[C@H]2C1=O | – | -17.4% [at 11.4 µM]
55 | O=C(CCn1c(=O)[nH]c2ccsc2c1=O)Nc1ccc(F)c(F)c1 | inactive | –
56 | Cn1cccc1C(=O)N1CCC[C@@]2(CCN(C(c3ccccc3)c3ccccc3)C2)C1 | 12.6 µM (active) | –
57 | CO[C@H]1COC(=O)C/C=C\[C@H](C)[C@@H](NS(=O)(=O)c2ccc(C)cc2)COC(=O)C/C=C\[C@@H]1C | 3.16 µM (active) | –
58 | Clc1cc2c(c(CSC3=NCN(CC4CC4)CN3)c1)OCOC2 | – | -21.4% [at 11.4 µM]
59 | Cc1ccc(C(C(=O)NCc2ccco2)N(C(=O)CNC(=O)c2cccs2)c2ccc(C)cc2C)cc1 (stereo not given) | 1 µM (active) | –
60 | CC(=O)/C(=N\N=C(N)N)c1ccccc1 | – | -6.08% [at 11.4 µM]
61 | CC(=O)NCCNc1ncnc2ccc(-c3ccccc3C)cc12 | 12.6 µM (active) | –
62 | CC(C)c1nnc(NC(=O)c2sc3ccccc3c2Cl)s1 | inactive | –
63 | FC(F)(F)c1cc(CN2CCCC3(CCNCC3)C2)cc(C(F)(F)F)c1 | 7.94 µM (active) | –
64 | N[C@@H](Cc1ccc(O)c(O)c1)C(=O)O | inactive | –
65 | O=c1c(-c2ccc(F)cc2)nc2cnc(N3CCOCC3)nc2n1C[C@H]1CCCO1 | inactive | –
66 | CC(C)(C)NC(=O)CSC(=Nc1ccc(F)cc1)NC#N | – | -11.3% [at 2.29 µM]
67 | Cc1ccc(C(=O)N2C3C=CC(C3)C2(C(F)(F)F)C(F)(F)F)cc1 (stereo not given) | 1.12 µM (active) | –
68 | COc1ccc(-n2c(=S)[nH]c3cc(C(=O)NCCCN4CCCC4=O)ccc3c2=O)cc1 | inactive | –
69 | CCNc1ncc2nc(C)c(=O)n(C3CC3)c2n1 | inactive | –
70 | Cc1cnc(CNc2cc(-c3ccoc3)ncn2)cn1 | inactive | –
71 | Cc1ccccc1C(=O)N/N=C/c1ccncc1 | 7.08 µM (active) | –
72 | C[C@H](C(=O)O)c1cccc(Oc2ccccc2)c1 | – | -0.468% [at 25.6 µM]

Row | SMILES | AC50 | activity, negative = inhibition
73 | Nc1ccccc1Oc1ncc(C(F)(F)F)cc1Cl | 14.1 µM (active) | –
74 | O=C(Nc1ccc(Cl)c(C(F)(F)F)c1)C1CCCN(S(=O)(=O)c2cnc[nH]2)C1 (stereo not given) | 0.126 µM (active) | –
75 | Nc1cccc2cnccc12 | 7.94 µM (active) | –
76 | COc1ccccc1NCc1nnc(SCC(=O)N/N=C/c2ccco2)n1-c1ccc(Cl)cc1Cl | 5.01 µM (active) | –
77 | Clc1ccc2c(NCCNc3ccnc4cc(Cl)ccc34)ccnc2c1 | – | 4.32% [at 11.4 µM]
78 | O=C(NCCOC(=O)c1ccc(C(=O)OCCNC(=O)c2cccnc2)s1)c1cccnc1 | 2.51 µM (active) | –
79 | c1ccc(-c2ccc(N3CCCC4(CCNCC4)C3)cc2)cc1 | 12.6 µM (active) | –
80 | Cc1ccc(S(=O)(=O)c2cc3ccccc3oc2=Nc2ccc3c(c2)OCO3)cc1 | 2 µM (active) | –
81 | c1cncc(-c2cc(NCc3cccs3)ncn2)c1 | 2.51 µM (active) | –
82 | COc1cccc(-c2cc(C(=O)Nc3cccc(O)c3)no2)c1 | 10 µM (active) | –
83 | CC(=NC1CCCCC1)c1ccccc1O | – | -3.59% [at 11.4 µM]
84 | COc1cc2nc(N(C)CCCNC(=O)[C@@H]3CCCO3)nc(N)c2cc1OC | inactive | –
85 | CCC/C=C(\CCC)C(NC(=O)C(C)(C)C)c1ccc(C(=O)OC)cc1 (stereo not given) | 10 µM (active) | –
86 | COc1ccc(S(=O)(=O)N2CCC(NC(=O)Nc3ccc(C)cc3)CC2)cc1 | 8.91 µM (active) | –
87 | COC(=O)c1cccc(NC(=O)/C=C/c2cccc([N+](=O)[O-])c2)c1 | 10 µM (active) | –
88 | C/C(=C\c1ccc(Cl)cc1)C(C)(C)C(=O)O | – | -11.2% [at 11.4 µM]
89 | O=C(O)c1cc(C(=O)O)nc(C(=O)O)c1 | – | -8.29% [at 11.4 µM]
90 | CCC/C=C(\CCC)C(NC(=O)c1ccc(C(F)(F)F)cc1)c1ccccc1 (stereo not given) | 15.8 µM (active) | –
91 | COc1cccc(-c2cc(NCc3ccccc3)ncn2)c1 | 25.1 µM (active) | –
92 | COc1ccccc1CNc1ncnc2ccc(-c3ccc4c(c3)OCO4)cc12 | 1.26 µM (active) | –
93 | COc1ccc(N(C(=O)COc2ccccc2OC)S(=O)(=O)c2ccc(C)cc2)cc1 | 25.1 µM (active) | –
94 | N#Cc1cccc(-c2cncnc2NCc2ccccc2)c1 | 1.26 µM (active) | –
95 | O=C1C=C(NCCc2cc(Br)c(O)c(Br)c2)C(=O)c2ncccc21 | 3.16 µM (active) | –

Source: PubChem BioAssay AID1851 (National Center for Advancing Translational Sciences (NCATS), 2009)
